Source: PubChem BioAssay (National Center for Advancing Translational Sciences (NCATS))
The list is not random: actives were taken first. Their share in the collection is about 9.4%.
Rab9 prom act: qHTS Assay for Rab9 Promoter Activators | Potency, µM (series often up to 9.22 µM), without a hit: at the top dose activation, negative = inhibition, most hits filed as activators | Huh7 Rab9 promoter-luciferase reporter, luminescence, 24 h | 2.8% of 320,000 active; further: % of control where 0% means no effect; nearly all actives have a fitted effect of over 60% in size
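Luciferase signal after 10 min detection reagent at ambient indicates Rab9 promoter upregulation; stably transfected Huh7 cells were treated 24 h with compound in DMSO at 37 °C, 5% CO2.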
SMN2 splice enh: qHTS Assay for Enhancers of SMN2 Splice Variant Expression; HEK293 SMN2-luciferase splicing reporter, luminescence, 30-36 h; Potency, µM (titrated, usually from 46.1 µM), for inactives: at the highest dose activity change, positive = activation, actives largely listed as activators; 2.8% of 210,000 active; AID 1458, 2008; further: % of control where 0% means no effect; nearly all actives have a fitted effect of over 55% in size
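HEK293 cells carry an SMN2 […]–luciferase reporter in which exon 7 inclusion puts luciferase in frame. Cells were plated 10-12 h before compound addition, then incubated 30-36 h at 37C. ONE-Glo luminescence was read; sodium butyrate at 4.5 mM final served as control.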
NPC1 prom act: qHTS Assay for NPC1 Promoter Activators; Huh7 NPC1 promoter luciferase reporter, 24 h; Potency, µM (doses to about 9.22 µM), inactives show top-dose activation, hits mostly activators; 2.4% of 320,000 active; AID 485313, 2010; further: % of control where 0% means no effect; nearly all actives have a fitted effect of over 60% in size
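Cells: Huh7 expressing luciferase under the NPC1 promoter, 1500/well. Seeded 2 h, compound added, incubated 24 h at 37 °C. Luciferase reagent, 10 min ambient, then luminescence.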
ELG1 genotox: qHTS screen for small molecules that induce genotoxicity in human embryonic kidney (HEK293T) cells expressing luciferase-tagged ELG1; HEK293T ELG1-luciferase reporter, luminescence, 16 h; Potency, µM (series often up to 46 µM), for inactives: at the top dose activity change, positive = activation, hits mostly activators; 1.3% of 330,000 active; further: % of control where 0% means no effect; nearly all actives have a fitted effect of over 60% in size
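DMSO vehicle served as control against compound-treated ELG1-luciferase HEK293T cells; exposure lasted 16 hr at 37 °C and 5% CO2, followed by ONE-Glo luminescence detection after 30 min.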
FLuc counter: qHTS profiling assay for firefly luciferase inhibitor/activator using purifed enzyme and Km concentrations of substrates (counterscreen for miR-21 project); Potency, µM (series often up to 57.5 µM), for the others: at the highest dose activity change, negative = inhibition, hits mostly inhibitors; 6.9% of 360,000 active; Luciferin 4-monooxygenase (Photinus pyralis), P08659; AID 588342, 2011; purified FLuc, Km substrates, luminescence inhibition;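 further: plate controls were vehicle for no effect and reference inhibitor for full effect; nearly all actives have a fitted effect of over 55% in size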
Target sequence (P08659 whole entry, looked up): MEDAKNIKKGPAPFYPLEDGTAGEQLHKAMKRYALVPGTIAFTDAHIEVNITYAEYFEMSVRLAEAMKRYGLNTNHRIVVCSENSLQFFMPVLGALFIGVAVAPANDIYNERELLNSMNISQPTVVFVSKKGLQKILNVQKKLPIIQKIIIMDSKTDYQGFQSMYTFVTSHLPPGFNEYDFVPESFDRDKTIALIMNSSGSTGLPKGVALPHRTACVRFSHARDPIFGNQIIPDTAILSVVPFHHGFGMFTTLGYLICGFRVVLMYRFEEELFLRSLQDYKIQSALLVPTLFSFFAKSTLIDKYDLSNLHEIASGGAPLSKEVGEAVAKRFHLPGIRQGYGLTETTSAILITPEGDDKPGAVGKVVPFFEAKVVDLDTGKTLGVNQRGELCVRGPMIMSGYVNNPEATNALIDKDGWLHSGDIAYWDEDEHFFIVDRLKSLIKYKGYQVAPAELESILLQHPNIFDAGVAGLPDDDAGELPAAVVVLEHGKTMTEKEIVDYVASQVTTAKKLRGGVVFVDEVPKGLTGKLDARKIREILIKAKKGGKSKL
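Purified P. pyralis luciferase, 10 nM final, with Km-level 10 uM D-luciferin and 10 uM ATP in 50 mM Tris acetate pH 7.5, 10 mM Mg acetate, 0.01% Tween-20, 0.05% BSA; 6-point qHTS titration about 60 µM downward; luminescence read.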
ELG1 repair inh: qHTS screen for small molecules that inhibit ELG1-dependent DNA repair in human embryonic kidney (HEK293T) cells expressing luciferase-tagged ELG1. Potency, µM (series often up to 46.1 µM), for the others: at the top dose activity change, negative = inhibition, most hits filed as inhibitors. HEK293T ELG1-luciferase reporter, luminescence, 16 h; DNA damage induced by 5-fluorouridine. AID 504467, 2011. 2.3% of 330,000 active; further: on the % scale 0 is the no-effect control and ±100 the full control effect; nearly all actives have a fitted effect of over 55% in size
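Reporter activity after DNA damage by 5-fluorouridine is monitored. Compound-treated cells incubate 16 hr at 37 °C, then ONE-Glo is added for 30 min before luminescence reading.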
* = called active by the depositor; ? = inconclusive; / = not tested or not shown; [ ] = another dose, or the depositor's remark. The call rests on the fitted dose curve; in most records, active means well fitted curve in the direction sought with a large enough effect; inconclusive means small, poorly fitted or top-dose-only effect, or another doubt; inactive means no such curve, though single readings can be large; an effect the other way counts as inactive or inconclusive. Potency means the concentration at half of the fitted maximal effect.

SMILES | Rab9 prom act | SMN2 splice enh | NPC1 prom act | ELG1 genotox | FLuc counter | ELG1 repair inh
Cc1ccc(N(Cc2cccs2)C(=O)c2ccc(OC(C)C)cc2)cc1 | / | / | / | / | -17% | /
c1ccc(N/N=C(\Cc2nc3ccccc3[nH]2)c2ccccc2)cc1 | 25% | 13µM* | ? | ? | 7.6µM* | ?
CCc1nnc(NS(=O)(=O)c2ccc(N=Cc3c(C)[nH]n(-c4ccc(Cl)cc4)c3=O)cc2)s1 | 3% | -9%[1.84 µM] | 1% | 4% | -20% | -2%
COC(=O)C1=C(C)NC(=O)/C1=C\c1cc(C)n(-c2cccc(C)c2)c1C | 18% | -36% | 2% | 8% | 27µM* | ?
N#C/C(=C(/O)c1ccc(Cl)c([N+](=O)[O-])c1)c1nc2ccccc2[nH]1 | -1% | / | -1% | -6% | -14% | 8.2µM*
N#CCSc1nc2ccccc2o1 | -4% | / | -2% | -2% | -1% | -21%
O=C(Nc1ccccc1)ON=C1CCCC1 | ? | 20µM* | 26% | ? | 24µM* | ?
Cc1ccc(C)c(Nc2nn3c(=O)c4ccc(C(=O)NCc5cccs5)cc4nc3s2)c1 | / | / | / | / | -6% | /
O[C@H](C[C@@H]1CCCCN1)c1ccc2c(c1)oc1ccccc12 | / | -1%[9.22 µM] | / | / | / | /
CCc1noc(C)c1C(=O)Nc1nc2c(F)cc(F)cc2s1 | ? | / | 23% | -1% | 12µM* | ?
Cc1ccc(-c2nn(-c3ccccc3)cc2/C=C/C(=O)OCC(=O)NC2CC2)o1 | 2% | 9% | -6% | -2% | -11% | -11%
COc1cc(OC)c(Nc2cc(C)nc3ncnn23)cc1Cl | / | 18% | / | / | -1% | /
COC(=O)c1ccc(NC(=O)CC2C(=O)N(c3ccc(F)cc3)C(=O)N2Cc2ccc(OC)cc2)cc1 (stereo not drawn) | / | / | / | / | 5% | /
COc1ccc(-c2cn3c(C)c(C(=O)Nc4cccc(NC(C)=O)c4)sc3n2)cc1 | -3% | -18% | 9% | 2% | 9.5µM* | 14%
c1ccn2c(c1)nc1c2nc2ccccn21 | 21% | 24% | ? | ? | 17µM* | ?
O=C1N=C(N2CCCCC2)S/C1=C\c1cn[nH]c1-c1ccccc1 | 15% | ? | 21% | -1% | 7.6µM* | -10%
CCOC(=O)c1cccc(NC(=O)c2cn(-c3cccc(OC)c3)c(=O)c3ccccc23)c1 | / | / | / | / | 2% | /
Cc1cc(O)ccc1Nc1nc(-c2sc(N)nc2C)cs1 | -8% | -7% | 1% | 1% | ? | -24%
CCn1cnc2sc(C(=O)Oc3cccc(C)c3)c(C)c2c1=O | ? | -14% | ? | 18µM* | ? | ?
CCOC(=O)Cn1c(=O)oc2cc(S(=O)(=O)N3CCC(C(=O)OCC)CC3)ccc21 | / | -1% | / | / | -1% | /
CCCCOc1ccc(C(=O)NCC2(N3CCN(C)CC3)CCCCC2)cc1 | / | / | / | / | 0% | /
O=[N+]([O-])c1cnccc1Nc1cccc(F)c1 | 1% | -16% | -2% | 1% | -1% | -7%
CC(C)(C)c1ccc(C(=O)NCCOc2ccccc2F)cc1 | ? | / | 16% | 0.73µM* | 0.27µM* | ?
COc1ccc(C2c3c(-c4ccccc4O)n[nH]c3C(=O)N2CCc2ccc(OC)c(OC)c2)cc1 (stereo not drawn) | -6% | -15% | -6% | -17% | 0% | 2.8µM*
COc1cc(-c2ccc3oc(-c4ccsc4)cc(=O)c3c2)cc(OC)c1OC | / | / | / | -8% | / | 16µM*
SMILES | Rab9 prom act | SMN2 splice enh | NPC1 prom act | ELG1 genotox | FLuc counter | ELG1 repair inh
COc1ccc(Nc2nc(N)nc(CCl)n2)cc1 | -48% | / | / | ? | 6µM* | ?
Cc1ccc(NC(=O)CN2C(=O)C(c3ccc(F)cc3)=NC23CCCCC3)c(C)c1 | / | -7% | / | / | 1% | /
COc1ccc(C(=O)N/N=C(/C)c2cccc(NC(=O)c3ccccc3F)c2)cc1 | 24% | / | ? | 6% | 3.8µM* | ?
Cc1ccc(/C=C2/NC(=O)N(Cc3ccccc3F)C2=O)s1 | -7% | / | -4% | 6% | 8% | 14%
N#Cc1ccccc1NC(=O)COC(=O)c1ccc2c(c1)OCCO2 | ? | 6% | 1% | 6% | 19µM* | 6%
CCCOC1CCCN(C(=O)CCc2nnc(-c3ccc4c(c3)OCO4)o2)C1 (stereo not drawn) | 3.2µM* | / | ? | ? | ? | ?
Cc1cc(/C=C2\C(=N)N3C(SCc4ccccc4)=NSC3=NC2=O)c(C)n1Cc1ccccc1 | -1% | -10% | -1% | 0% | 21µM* | 0%
O=C(Nc1ccc(Cl)c(Cl)c1)Nc1cc(C(=O)NC2CC2)ccc1Cl | -7% | -14% | 1% | -17% | 1% | 26µM*
CC1=NN(C(N)=S)C(=O)C1N=Nc1cccc2ccccc12 (stereo not drawn) | ? | ? | ? | ? | 17µM* | ?
COc1cc(C(=O)Nc2ccncc2)c([N+](=O)[O-])cc1OC | 3% | / | 0% | -4% | -1% | -25%
CC(C)c1ccc(-c2nnc(N)s2)cc1 | 2.2µM* | 14µM* | 3.2µM* | 18µM* | 1.9µM* | ?
O=C(O)c1ccccc1-c1noc(-c2ccccc2F)n1 | 2µM* | / | 3.5µM* | / | 9.5µM* | /
CCC(=O)N1c2ccccc2CC1C(=O)NCCN1CCN(c2cc(Cl)ccc2C)CC1 (stereo not drawn) | / | / | / | / | -8% | /
CC(=O)c1ccc2c(c1)C1C=CCC1C(c1ccncc1)N2 (stereo not drawn) | 10% | 15% | 26% | 5% | 17µM* | ?
Cc1nc2sc(C(=O)N(C)Cc3ccccc3)c(NC(=O)c3ccccc3)c2c(C)c1Cl | / | 11% | / | / | -3% | /
Brc1ccc(-c2csc(N3CCc4ccccc4C3)n2)cc1 | -7% | -6% | 0% | 0% | ? | 11%
CCCN1C(=O)/C(=C/c2ccc(C)s2)NC1=S | -7% | -4% | -2% | -6% | 27µM* | -6%
CC(=O)Nc1cc(C)nn1-c1nc2ccccc2s1 | 26% | 126% | -2% | ? | ? | ?
O=C1COc2ccc(C(=O)COC(=O)c3ccccc3[N+](=O)[O-])cc2N1 | ? | / | 20% | 9% | 1.5µM* | 28%
COCc1cc(=O)n2[nH]c(C)cc2n1 | -10% | -18% | -6% | -1% | 9% | 18%
O=C(O)CCC(=O)NNC(=O)c1cccc(Cl)c1 | -4% | 8% | 0% | 2% | 6% | 17%
